Measured values: ChEMBL document CHEMBL3433997, “St. Jude Leishmania screening dataset” (2016)

These compounds were tested against Glucose transporter (Leishmania mexicana) (UniProt O61059) (assay: ST_JUDE_LEISH: Cytotoxicity at 2uM final concentration against transgenic Leishmania Mexicana promastigotes LmGT2 that are glucose transport deficient and complemented with the L. Mexicana glucose transporter 2. Activity is measured by DNA content using SYBR green in vitro).
Type: functional
In the case of c1cncc(CCNCc2cccc(-c3ccc(-c4nc5ccccc5[nH]4)s3)c2)c1, the inhibition was 4.65%.
CS(=O)(=O)c1ccc(CNCc2ccc(-c3cccc(-c4nc5cc(F)ccc5[nH]4)c3)cc2)cc1 showed an inhibition of 2.88%.
With COc1c(C)[nH]c(C)c(-c2ccc(Oc3cccc(C(F)(F)F)c3)cc2)c1=O the inhibition was 4.46%.
Compound CCOC(=O)c1c[nH]c2c(ccc3ccccc32)c1=O has an inhibition of 5.93%.
With COc1ccc(Cn2c(Nc3cccc(C(F)(F)F)c3)nc3cc(C(=O)NC(C)C)cnc32)cc1Cl the inhibition was 10.9%.
For O=C(c1cccc(Br)c1)N1CCN(c2ccc([N+](=O)[O-])c(NC3CC3)c2)CC1, the inhibition was 1.63%.
For COc1ccc(CCN(C)CCOc2ccc(NC(=O)c3cccc4cc5ccccc5nc34)cc2)cc1OC, the inhibition was 1.88%.
In the case of O=C(/C=C/c1ccc(Cl)c(Cl)c1)NCCCCCCN1CCCN(C(=O)Nc2cc(F)cc(F)c2)CC1, the inhibition was -1.02%.
Compound COc1cc(Cc2c(C)nc3nc(N)nc(N)c3c2C)c(Br)c(OC)c1OC has an inhibition of 4.73%.
Work on COc1ccc2ncc(F)c([C@H](O)CN3CCC(NCc4ccc5c(c4)NC(=O)CO5)CC3)c2c1 yielded an inhibition of 1.56%.
COc1cc2nc(N(C)Cc3cccc(I)c3)nc(N)c2cc1OC was tested, and the inhibition was 1.56%.
For CCCN(Cc1ccc(C)cc1)Cc1cc(=O)c2cc(Cl)ccc2[nH]1, the inhibition was 9.04%.
With CC(=O)c1ccccc1C(=O)N1CCOc2ccc(C(O)C(c3ccccc3)c3ccccc3)cc2C1 (centres undefined) the inhibition was -1.21%.
For CC(CO)(CO)NCc1cc2c3ccccc3c(CNC(C)(CO)CO)cc2c2ccccc12, the inhibition was 2.67%.
COc1cc2ccccc2c(CON2C(=N)N=C(N)NC2(C)C)c1OC gave an inhibition of 1.62%.
With CCCNCc1ccc(-c2ccc(CN(CCOC)C(=O)CCc3ccc(OC)cc3)cc2)nc1 the inhibition was 1.11%.
Work on CC(C)CNCc1cccc(-c2cccc(CNCCCN3CCN(C)CC3)c2)c1 yielded an inhibition of 4.44%.
CC(=O)Nc1ccc(Nc2cc(C)nc(Nc3ccc(NC(C)=O)cc3)n2)cc1 showed an inhibition of 2.71%.
Compound CCOc1ccc2c(=NN=Cc3ccc(OC)c(OC)c3)cc(C)[nH]c2c1 has an inhibition of -0.04%.
For Oc1cccc(CNCCCN(Cc2ccccc2)c2ccccc2)c1, the inhibition was 0.16%.
CC1(C)N=C(N)N=C(N)N1c1ccc(Cl)c(Cl)c1 gave an inhibition of 3.04%.
CN(C)CCCNc1nccc(N(C)c2ccc(NC(=O)Nc3cc(C(F)(F)F)ccc3F)cc2)n1 gave an inhibition of -0.59%.
COc1ccc2nc3cc(Cl)ccc3c(Nc3ccc(O)c(CNC(C)C)c3)c2c1 showed an inhibition of 2.23%.
c1ccc(-c2ccc3c(Nc4ccc5[nH]ccc5c4)ccnc3c2)nc1 was tested, and the inhibition was -0.96%.
CC(C)CCn1c(Sc2ccc(C#N)c([N+](=O)[O-])c2)nnc1-c1ccc(Cl)cc1 gave an inhibition of 4.99%.
CNc1ccc(CNCc2ccc(-c3ccc(-c4nc5cc(C(F)(F)F)ccc5[nH]4)s3)cc2)cc1 gave an inhibition of -0.01%.
Compound Cc1nnsc1C(=O)Nc1ccc(-c2cccc(-c3nc4cccc(C)c4[nH]3)c2)cc1 has an inhibition of 5.18%.
O=C(Nc1ccc(Cl)cc1)Nc1ccc(-c2cccc(-c3nc4cc(F)ccc4[nH]3)c2)cc1 gave an inhibition of 3.09%.
Compound COc1cc(CNC[C@@H](O)[C@H](Cc2ccccc2)NC(=O)c2cc(C3CCCC3)cc(N3CCCCS3(=O)=O)c2)cc(OC)c1 has an inhibition of 6.05%.
CN1CCCN(Cc2cccc(-c3ccc(NC(=O)c4ccc(Cl)cc4)cc3)c2)CC1 showed an inhibition of 21.9%.
COc1ccc2nc3cc(Cl)ccc3c(NCCNCC(O)CO)c2n1 (centres undefined) gave an inhibition of 5.98%.
N#Cc1ccc(-c2ccc(C(=O)NCCCCN3CCC(c4ccc5c(c4OCC(N)=O)CCCC5)CC3)nc2)cc1 gave an inhibition of 2.97%.
For CN(C)CCNCc1cccc(-c2ccc3c(Nc4cc(O)c(Cl)cc4F)ccnc3c2)c1, the inhibition was 3.04%.
CC(=O)COc1c(C2CCN(CCCCNC(=O)c3ccc(-c4ccc(C(F)(F)F)cc4)cc3)CC2)ccc2c1CCCC2 showed an inhibition of 0.59%.
For CCN(C(=O)NC)C1c2cc(C#N)ccc2OC(C)(C)C1O (centres undefined), the inhibition was 1.87%.
Compound Cc1ccc2c(OCCN3CCC(Cc4ccc5c(c4)NC(=O)CO5)CC3)cc(F)cc2n1 has an inhibition of 0.63%.
O=C(Nc1cccc(Cl)c1Cl)Nc1ccnc2ccccc12 was tested, and the inhibition was 5.95%.
Compound COc1ccc(CNCc2cccc(-c3ccc(-c4nc5cc(C(F)(F)F)ccc5[nH]4)cc3)c2)cc1 has an inhibition of 6%.
CCCc1c(C(=O)Nc2ccc3c(c2)CCN(C2CCC2)CC3)cnn1-c1ccc(Cl)cc1 was tested, and the inhibition was 2.6%.
